In PubChem BioAssay (NCI):
This is part of a sample that, as a whole, favours compounds with a hit. Of some 83,000 tested, about 20% had one in any assay.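 Testing used 96-well plates and a 48-hour single-concentration exposure. Example: -40 means 40% of the starting cells died.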 Activity calls are given as the source filed them. The calls were made as follows: active = growth percent below 10; inactive = the rest.

Key:
Assay in all cases: NCI-60 one-dose screen, 48 h (100 = growth as untreated, 0 = no growth, -100 = all killed)
Settings in all cases: 10 µM unless noted
DU-145 prostate = tested on: DU-145 prostate
K-562 leukemia = tested on: K-562 leukemia
MALME-3M melanoma = tested on: MALME-3M melanoma
MDA-MB-231 breast = tested on: MDA-MB-231 breast
RXF 393 renal = tested on: RXF 393 renal
SF-268 CNS = tested on: SF-268 CNS
SF-295 CNS = tested on: SF-295 CNS
SF-539 CNS = tested on: SF-539 CNS
UACC-257 melanoma = tested on: UACC-257 melanoma
M14 melanoma = tested on: M14 melanoma
HCT-15 colon = tested on: HCT-15 colon
HT29 colon = tested on: HT29 colon
SNB-75 CNS = tested on: SNB-75 CNS
SNB-19 CNS = tested on: SNB-19 CNS
U251 CNS = tested on: U251 CNS
PC-3 prostate = tested on: PC-3 prostate
SK-MEL-5 melanoma = tested on: SK-MEL-5 melanoma
UACC-62 melanoma = tested on: UACC-62 melanoma
LOX IMVI melanoma = tested on: LOX IMVI melanoma
SK-MEL-28 melanoma = tested on: SK-MEL-28 melanoma

Measured: growth

C[C@H](Oc1cc(-c2cnn(C3CCNCC3)c2)cnc1N)c1c(Cl)ccc(F)c1Cl
inactive: DU-145 prostate 77.8% | MDA-MB-231 breast 52.2% | RXF 393 renal 31.6% | SF-268 CNS 59% | SF-295 CNS 49.7% | SF-539 CNS 68.3% | HCT-15 colon 43.2% | HT29 colon 12.4% | SNB-75 CNS 76.3% | SNB-19 CNS 65.6% | U251 CNS 37.6% | PC-3 prostate 45.9% | SK-MEL-5 melanoma 59% | UACC-62 melanoma 60.2%
active: K-562 leukemia 5.27% | MALME-3M melanoma -38% | UACC-257 melanoma -45% | M14 melanoma -51.9% | LOX IMVI melanoma 8.87% | SK-MEL-28 melanoma -46.5%

COC(=O)c1ccc2c(c1)NC(=O)[C@@H]1CCCN21
inactive: DU-145 prostate 106% | K-562 leukemia 96.7% | MALME-3M melanoma 105% | MDA-MB-231 breast 97.3% | RXF 393 renal 106% | SF-268 CNS 94.7% | SF-295 CNS 100% | SF-539 CNS 93.8% | UACC-257 melanoma 98.3% | M14 melanoma 102% | HCT-15 colon 96.6% | HT29 colon 98.5% | SNB-75 CNS 83.1% | SNB-19 CNS 94.2% | U251 CNS 102% | PC-3 prostate 100% | SK-MEL-5 melanoma 96.8% | UACC-62 melanoma 94.6% | LOX IMVI melanoma 88.5% | SK-MEL-28 melanoma 106%

CC(=O)c1ccc(NC(=O)CSc2nnc(-c3cc(-c4ccc(C)cc4)nc4ccccc34)o2)cc1
inactive: DU-145 prostate 63.5% | K-562 leukemia 38.1% | RXF 393 renal 59% | SF-268 CNS 55.2% | SF-295 CNS 69.5% | SF-539 CNS 53.7% | UACC-257 melanoma 101% | M14 melanoma 57.9% | HCT-15 colon 56.7% | HT29 colon 68.2% | SNB-75 CNS 62.1% | SNB-19 CNS 43.2% | PC-3 prostate 53.4% | SK-MEL-5 melanoma 68.7% | UACC-62 melanoma 90.7% | LOX IMVI melanoma 31.9% | SK-MEL-28 melanoma 99.3%
active: MALME-3M melanoma -5.39% | MDA-MB-231 breast -2.97% | U251 CNS -59.8%

Cn1nc(C(F)(F)F)c(-c2cc(C(F)(F)F)cc(C(F)(F)F)c2)c1-c1ccc(OCc2ccc(Cl)cc2)cc1O
active: K-562 leukemia 1.63% | MALME-3M melanoma -15.9% | MDA-MB-231 breast -31.5% | RXF 393 renal -14.5% | SF-295 CNS -22.6% | SF-539 CNS 2.13% | UACC-257 melanoma -7.16% | M14 melanoma 6.3% | HCT-15 colon 7.5% | HT29 colon 3.77% | SNB-75 CNS 4.92% | U251 CNS 6.17% | SK-MEL-5 melanoma -36.6% | UACC-62 melanoma 3.02% | LOX IMVI melanoma 6.23%
inactive: DU-145 prostate 20.6% | SF-268 CNS 16.6% | SNB-19 CNS 22.6% | PC-3 prostate 10.7% | SK-MEL-28 melanoma 28%

Cc1[nH]c(N=Nc2ccccc2)nc1N=Nc1ccccc1
active: RXF 393 renal -31.9% | SF-539 CNS 6.93% | UACC-257 melanoma -42.4% | M14 melanoma 3.54% | UACC-62 melanoma -19.7% | LOX IMVI melanoma 3.24%
inactive: DU-145 prostate 33.6% | K-562 leukemia 23.6% | MALME-3M melanoma 30.2% | MDA-MB-231 breast 38.1% | SF-268 CNS 19.2% | SF-295 CNS 17.4% | HCT-15 colon 22.8% | HT29 colon 31.2% | SNB-75 CNS 45.1% | SNB-19 CNS 47.7% | U251 CNS 15.9% | PC-3 prostate 36.4% | SK-MEL-5 melanoma 48.1% | SK-MEL-28 melanoma 52.2%

Clc1ccc2c(NCCCNC3CCCCC3)ccnc2c1
inactive: DU-145 prostate 101% | K-562 leukemia 70.3% | MALME-3M melanoma 116% | MDA-MB-231 breast 94.1% | RXF 393 renal 82.6% | SF-268 CNS 103% | SF-295 CNS 55.1% | SF-539 CNS 101% | UACC-257 melanoma 107% | M14 melanoma 89.8% | HCT-15 colon 84.8% | HT29 colon 48.1% | SNB-75 CNS 89.8% | SNB-19 CNS 110% | U251 CNS 93.8% | PC-3 prostate 87.3% | SK-MEL-5 melanoma 99.9% | UACC-62 melanoma 111% | LOX IMVI melanoma 96.7% | SK-MEL-28 melanoma 116%

Nc1ccccc1NS(=O)(=O)c1ccc(Cl)cc1
inactive: DU-145 prostate 94.2% | K-562 leukemia 95.9% | MALME-3M melanoma 87.5% | MDA-MB-231 breast 98.2% | RXF 393 renal 115% | SF-268 CNS 93.5% | SF-295 CNS 101% | SF-539 CNS 95.6% | UACC-257 melanoma 98.4% | M14 melanoma 97.1% | HCT-15 colon 102% | HT29 colon 91.7% | SNB-75 CNS 81.8% | SNB-19 CNS 96.6% | U251 CNS 101% | PC-3 prostate 91.5% | SK-MEL-5 melanoma 94.4% | UACC-62 melanoma 91.4% | LOX IMVI melanoma 92.1% | SK-MEL-28 melanoma 96.8%

CC(=O)Nc1nc2c(c(N)c1C#N)C(c1cccc(Cl)c1)C1=C(CCCC1=O)N2c1sc2c(c1C#N)CCCC2 (stereo not given)
inactive: DU-145 prostate 72.5% | K-562 leukemia 29.8% | MALME-3M melanoma 83.3% | MDA-MB-231 breast 67.1% | RXF 393 renal 16.2% | SF-268 CNS 66.3% | SF-295 CNS 44% | SF-539 CNS 65% | UACC-257 melanoma 54.4% | M14 melanoma 52.2% | HCT-15 colon 30.1% | HT29 colon 29.4% | SNB-75 CNS 81% | SNB-19 CNS 69.7% | U251 CNS 42.3% | PC-3 prostate 20.8% | SK-MEL-5 melanoma 61.5% | UACC-62 melanoma 59.8% | LOX IMVI melanoma 51.5% | SK-MEL-28 melanoma 82.4%

O=c1c2ccccc2n(CC(O)CN2CCCC2)c2c(Br)cccc12 (stereo not given)
inactive: DU-145 prostate 105% | K-562 leukemia 92.9% | MALME-3M melanoma 125% | MDA-MB-231 breast 129% | RXF 393 renal 98.9% | SF-268 CNS 94.8% | SF-295 CNS 106% | SF-539 CNS 94.9% | UACC-257 melanoma 98.6% | M14 melanoma 98.7% | HCT-15 colon 103% | HT29 colon 103% | SNB-75 CNS 79% | SNB-19 CNS 84.7% | U251 CNS 98.8% | PC-3 prostate 95.9% | SK-MEL-5 melanoma 96.8% | UACC-62 melanoma 119% | LOX IMVI melanoma 96.6% | SK-MEL-28 melanoma 96.9%

CC1CCCN(CCCCCOc2ccc3oc4ccccc4c(=O)c3c2)C1 (stereo not given)
active: MALME-3M melanoma 4.45% | UACC-257 melanoma -18.8% | M14 melanoma 5.02% | HT29 colon 8.93% | SK-MEL-5 melanoma -59.2% | UACC-62 melanoma -26.5%
inactive: DU-145 prostate 85.1% | K-562 leukemia 17.3% | MDA-MB-231 breast 67.8% | RXF 393 renal 60.8% | SF-268 CNS 72.5% | SF-295 CNS 72.9% | SF-539 CNS 77.2% | HCT-15 colon 26.4% | SNB-75 CNS 75.8% | SNB-19 CNS 83.6% | U251 CNS 62.7% | PC-3 prostate 73.7% | LOX IMVI melanoma 33.2% | SK-MEL-28 melanoma 45%

COC1=CC=CC2(OC)C3(O)CCCc4cccc(c43)N3C(=O)COC132 (stereo not given)
inactive: DU-145 prostate 106% | K-562 leukemia 92.5% | MALME-3M melanoma 92.9% | MDA-MB-231 breast 98.5% | RXF 393 renal 104% | SF-268 CNS 98.4% | SF-295 CNS 106% | SF-539 CNS 98% | UACC-257 melanoma 101% | M14 melanoma 99.1% | HCT-15 colon 103% | HT29 colon 97.2% | SNB-75 CNS 84.2% | SNB-19 CNS 101% | U251 CNS 97.3% | PC-3 prostate 95.4% | SK-MEL-5 melanoma 104% | UACC-62 melanoma 92% | LOX IMVI melanoma 97.7% | SK-MEL-28 melanoma 111%

O=C1CCC23OC(C(O)c4ccccc4N12)C1C(Br)=NOC13 (stereo not given)
inactive: DU-145 prostate 107% | K-562 leukemia 96.3% | MALME-3M melanoma 102% | MDA-MB-231 breast 105% | RXF 393 renal 114% | SF-268 CNS 91.9% | SF-295 CNS 106% | SF-539 CNS 93.3% | UACC-257 melanoma 98.1% | M14 melanoma 104% | HCT-15 colon 97.4% | HT29 colon 106% | SNB-75 CNS 80.8% | SNB-19 CNS 108% | U251 CNS 107% | PC-3 prostate 99.2% | SK-MEL-5 melanoma 111% | UACC-62 melanoma 109% | LOX IMVI melanoma 99.7% | SK-MEL-28 melanoma 106%

CC1=C(CCCOC(=O)NCCCl)C2=C(C)C3(CC3)[C@@](C)(O)C(=O)C2=C1
inactive: DU-145 prostate 12.4% | K-562 leukemia 85.9% | MALME-3M melanoma 34.6% | MDA-MB-231 breast 44.8% | SF-268 CNS 14.1% | SF-539 CNS 42.6% | UACC-257 melanoma 48.5% | M14 melanoma 17.9% | HCT-15 colon 24.9% | HT29 colon 31.1% | SNB-75 CNS 58.3% | SNB-19 CNS 57.3% | U251 CNS 54.2% | PC-3 prostate 38% | UACC-62 melanoma 49.9% | LOX IMVI melanoma 61.1% | SK-MEL-28 melanoma 69.3%
active: RXF 393 renal -69.2% | SF-295 CNS 1.44% | SK-MEL-5 melanoma 7.89%

Nc1n[nH]c2cccc(C#Cc3cccc(NC(=O)c4cc(N5CCOCC5)cc(C(F)(F)F)c4)c3)c12
inactive: DU-145 prostate 64.6% | MDA-MB-231 breast 30% | RXF 393 renal 38.7% | SF-268 CNS 55.8% | SF-295 CNS 69.1% | SF-539 CNS 24.6% | UACC-257 melanoma 45.1% | M14 melanoma 19.2% | HCT-15 colon 36.9% | HT29 colon 22.6% | SNB-75 CNS 71.5% | SNB-19 CNS 83.9% | U251 CNS 56.3% | PC-3 prostate 69% | SK-MEL-5 melanoma 55.7% | UACC-62 melanoma 14% | LOX IMVI melanoma 18.6% | SK-MEL-28 melanoma 24.5%
active: K-562 leukemia 4.32% | MALME-3M melanoma -18.1%

C[C@@H]1C(=O)[C@@H]2C[C@@H](O)[C@@H](O)C[C@]2(C)[C@H]2CC[C@@]3(C)C(=C12)CC[C@@H]3[C@@](C)(O)[C@H](O)CCC(C)(C)O
active: UACC-257 melanoma -10.5%
inactive: DU-145 prostate 99.2% | K-562 leukemia 94.9% | MALME-3M melanoma 103% | MDA-MB-231 breast 107% | RXF 393 renal 116% | SF-268 CNS 98.2% | SF-295 CNS 108% | SF-539 CNS 103% | M14 melanoma 105% | HCT-15 colon 107% | HT29 colon 97.6% | SNB-75 CNS 108% | SNB-19 CNS 104% | U251 CNS 96.6% | PC-3 prostate 96.4% | SK-MEL-5 melanoma 98.1% | UACC-62 melanoma 97.8% | LOX IMVI melanoma 101% | SK-MEL-28 melanoma 113%
